Screens as filed in PubChem.
Compounds with a hit are over-represented: about 9.2% of the library has one in this group of screens.
Rab9 prom act: qHTS Assay for Rab9 Promoter Activators; Huh7 Rab9 promoter-luciferase reporter, luminescence, 24 h; Potency, µM (top dose mostly 9.22 µM), without a hit: top-dose activation, negative = inhibition, usual class: activators; actives 2.8% (n = 320,000); AID 485297, 2010; further: % of control where 0% means no effect; nearly all actives have a fitted effect of over 60% in size
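Quantitative HTS format; Huh7 Rab9-luciferase reporter cells (1500/well) receive compound 2 h post-plating, incubate 24 h at 37 °C, then get luciferase reagent for 10 min before luminescence reading.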
FLuc modulator: qHTS profiling assay for firefly luciferase inhibitor/activator using purifed enzyme and Km concentrations of substrates (counterscreen for miR-21 project); Luciferin 4-monooxygenase (Photinus pyralis), P08659; purified FLuc, Km substrates, luminescence inhibition; Potency, µM (highest dose often 57.5 µM), for inactives: top-dose activity change, negative = inhibition, most hits filed as inhibitors; actives 6.9% (n = 360,000); AID 588342, 2011;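 further: plate controls were vehicle for no effect and reference inhibitor for full effect; nearly all actives have a fitted effect of over 55% in size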
Target sequence (P08659 whole entry, looked up): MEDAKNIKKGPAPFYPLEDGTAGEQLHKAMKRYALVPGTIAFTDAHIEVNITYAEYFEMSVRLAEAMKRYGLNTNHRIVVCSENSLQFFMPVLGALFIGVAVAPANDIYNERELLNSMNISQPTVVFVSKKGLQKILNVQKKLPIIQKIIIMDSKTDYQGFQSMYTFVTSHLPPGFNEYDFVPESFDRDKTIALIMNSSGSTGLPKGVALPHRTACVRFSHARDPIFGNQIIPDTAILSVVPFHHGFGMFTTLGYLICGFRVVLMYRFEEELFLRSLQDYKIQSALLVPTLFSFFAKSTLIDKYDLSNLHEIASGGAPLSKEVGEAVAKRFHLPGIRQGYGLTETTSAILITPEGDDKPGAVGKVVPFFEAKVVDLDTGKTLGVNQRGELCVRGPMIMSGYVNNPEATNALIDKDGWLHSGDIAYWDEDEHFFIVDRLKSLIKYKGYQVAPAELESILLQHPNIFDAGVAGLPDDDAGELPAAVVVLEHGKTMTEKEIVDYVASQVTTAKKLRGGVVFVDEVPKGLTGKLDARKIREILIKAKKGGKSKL
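Biochemical qHTS of compounds, final roughly 60 µM downward over six points, against 10 nM purified firefly luciferase using Km concentrations of substrates (10 uM D-luciferin, 10 uM ATP) in Tris acetate pH 7.5 buffer; luminescence output.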
ELG1 DNA repair: qHTS screen for small molecules that inhibit ELG1-dependent DNA repair in human embryonic kidney (HEK293T) cells expressing luciferase-tagged ELG1; HEK293T ELG1-luciferase reporter, luminescence, 16 h; DNA damage induced by 5-fluorouridine; Potency, µM (highest dose often 46.1 µM), for the others: at the top dose activity change, negative = inhibition, hits mostly inhibitors; actives 2.3% (n = 330,000); AID 504467, 2011; further: on the % scale 0 is the no-effect control and ±100 the full control effect; nearly all actives have a fitted effect of over 55% in size
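Step one: seed 2,000 cells per well. Step two: pin-transfer compound or DMSO alongside 5-fluorouridine. Step three: incubate 16 hr, 37 °C, 5% CO2. Step four: add ONE-Glo, wait 30 min, read luminescence.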
SMN2 splice up: qHTS Assay for Enhancers of SMN2 Splice Variant Expression; HEK293 SMN2-luciferase splicing reporter, luminescence, 30-36 h; Potency, µM (series often up to 46.1 µM), for the others: top-dose activity change, positive = activation, most hits filed as activators; actives 2.8% (n = 210,000); AID 1458, 2008; further: % of control where 0% means no effect; nearly all actives have a fitted effect of over 55% in size
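HEK293 cells carry an SMN2 minigene-luciferase reporter in which exon 7 inclusion puts luciferase in frame. Cells were seeded at 2000 cells/well, attached for 10-12 hours, then exposed to compounds for 30-36 hours at 37C before ONE-Glo luminescence.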
NPC1 prom act: qHTS Assay for NPC1 Promoter Activators | Huh7 NPC1 promoter luciferase reporter, 24 h | Potency, µM (top dose mostly 9.22 µM), for the others: top-dose activation, hits mostly activators | actives 2.4% (n = 320,000); further: % of control where 0% means no effect; nearly all actives have a fitted effect of over 60% in size
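Luminescence read-out of NPC1 promoter-driven luciferase in stably transfected Huh7 cells; compounds delivered in DMSO and left 24 h at 37C, 5% CO2, qHTS titration format.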
ELG1 genotox: qHTS screen for small molecules that induce genotoxicity in human embryonic kidney (HEK293T) cells expressing luciferase-tagged ELG1 | actives 1.3% (n = 330,000) | HEK293T ELG1-luciferase reporter, luminescence, 16 h | Potency, µM (titrated, usually from 46 µM), for inactives: at the top dose activity change, positive = activation, actives largely listed as activators; further: % of control where 0% means no effect; nearly all actives have a fitted effect of over 60% in size
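DMSO vehicle served as control against compound-treated ELG1-luciferase HEK293T cells; exposure lasted 16 hr at 37 °C and 5% CO2, followed by ONE-Glo luminescence detection after 30 min.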
Numbers without * were called inactive; ? = inconclusive; . = not tested or not shown; [ ] = remark or other dose. The call rests on the fitted dose curve; in most records, active means well fitted curve in the direction sought with a large enough effect; inconclusive means small, poorly fitted or top-dose-only effect, or another doubt; inactive means no such curve, though single readings can be large; an effect the other way counts as inactive or inconclusive. Potency means the concentration at half of the fitted maximal effect.

SMILES | Rab9 prom act | FLuc modulator | ELG1 DNA repair | SMN2 splice up | NPC1 prom act | ELG1 genotox
COc1cccc(NC(=O)c2cc([N+](=O)[O-])ccc2NC(=O)CNCC2CCCO2)c1 (centres undefined) | -11% | -3% | 9.2µM* | 4% | 7% | -10%
Clc1cccc(-c2cc3nc4c(c(N5CCNCC5)n3n2)CCCC4)c1 | 1% | ? | ? | -125% | -9% | 1%
C=CCN(c1ccccc1OC)S(=O)(=O)c1ccc(Cl)c(C(=O)Nc2ccc(N3CCOCC3)cc2)c1 | 1% | -8% | 7.3µM* | -23% | -15% | 1%
CN1CCN(c2ccc(NC(=O)c3ccc(-c4cccc([N+](=O)[O-])c4)o3)cc2)CC1 | 8% | 15µM* | ? | -5% | 12% | 3%
Clc1ccc(-c2ccc(SCc3ccccn3)nn2)cc1 | 3.2µM* | ? | ? | ? | 2.2µM* | ?
CC(C)NC(=O)N(C)C[C@H]1Oc2ccc(NC(=O)C3CCCCC3)cc2C(=O)N([C@H](C)CO)C[C@@H]1C | . | . | ? | . | . | 4%
COc1ccc(NC(=O)C(Cc2ccccc2)NS(=O)(=O)c2ccc(Br)s2)cc1OC (centres undefined) | . | -18% | . | -21% | . | .
C[C@H](CO)N1C[C@H](C)[C@@H](CN(C)C(=O)Nc2ccc(C(F)(F)F)cc2)Oc2c(NC(=O)Nc3ccc(C(F)(F)F)cc3)cccc2C1=O | . | . | 16µM* | . | . | -7%
O=C(c1ccc(-c2ccccc2Cl)o1)N1CCC1 | ? | 17µM* | ? | . | ? | ?
CCCCOC(=O)c1ccc(NC(=O)CSc2nnnn2C)cc1 | 16% | 0% | 16% | . | -1% | 7%
Cc1ccc2nc(C)c(CN3CCN(c4ccc([N+](=O)[O-])cc4Cl)CC3)n2c1 | -35% | 1% | 2.3µM* | . | -29% | -19%
COc1ccccc1Nc1nnc(SCC(=O)N2CCCC2)s1 | 27% | ? | ? | 18% | 28% | ?
Nc1nnc(SCC(=O)Nc2cccc(F)c2)s1 | . | -1% | . | ? | . | .
O=C(NCCCN1CCOCC1)c1cc(-c2ccc(Cl)s2)nc2ccccc12 | 0% | -15% | 5% | . | -1% | -8%
O=c1[nH]cnc2cc(-c3ccc(Br)cc3)sc12 | 2.8µM* | 7.6µM* | ? | . | 2.5µM* | ?
C/C(=N\NC(=O)c1cccc(F)c1)c1cccc(NC(=O)c2ccc(F)cc2)c1 | 3% | ? | -14% | . | 8% | 2%
Cc1ccc(C=Nc2cccnc2N)cc1 | 2% | 6.7µM* | ? | ? | -3% | -2%
CCc1ccc2oc(-c3cccc(NC(=O)COc4ccccc4Cl)c3)nc2c1 | . | ? | . | 23% | . | .
Cc1ccc(-n2nc3c(=O)n(CC(=O)NCCC4=CCCCC4)nc(C)c3c2C)cc1 | -8% | -1% | -13% | . | -9% | -8%[9.26 µM]
O=C1CN(C(=O)Cc2ccc(F)cc2)C(c2ccccc2)c2cc(Br)ccc2N1 (centres undefined) | . | -10% | . | -12% | . | .
COc1ccc(OCC(=O)NC2CCCN(Cc3ccc(Cl)cc3)C2)cc1 (centres undefined) | 7% | 1% | 8.2µM* | . | 0% | -17%
O=Cc1ccc(OCc2ccc3c(c2)OCO3)cc1 | 2% | 4.8µM* | ? | . | 17% | 18µM*
COc1ccc(CCNC(=O)CCS(=O)(=O)c2ccc3c(c2)NC(=O)C(C)S3)cc1OC (centres undefined) | -2% | 0% | -3% | . | 3% | -1%
COc1ccc(OC)c(S(=O)(=O)CC(O)COc2ccccc2Cl)c1 (centres undefined) | 6% | -1% | ? | . | -1% | -12%
